In the supplement of paper PMC6555819:

Legend:
Experiment in all cases: PBM binding z-score (relative to random genomic background probes); higher = stronger binding; sequences stand for … in GC…GCGATTGACAGCGTAGAATGAAGG
[1] = system: PPARg:RXRa DBDmut IVT, anti-RXR (DBD mutation: RXRa K156A/R161A, NR concentration 270 nM, RXRa partner concentration 90 nM)
Summary of the method: (§1)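 Regression normalization was applied to scanned fluorescence from custom Agilent 4×180K protein-binding microarrays. Before scanning, arrays were incubated 1 h with ligand-free nuclear receptor dimers, and binding was detected with antibodies against each partner (one per run). Binding z-scores use the random background probes as reference.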

[2] = system: PPARg:RXRa IVT, anti-PPARg (NR concentration 270 nM, RXRa partner concentration 90 nM)
Summary of the method: as §1

[3] = system: PPARg DBDmut:RXRa IVT, anti-PPARg (DBD mutation: PPARg1 K132A/R137A, NR concentration 270 nM, RXRa partner concentration 90 nM)
Summary of the method: as §1

[4] = system: PPARg DBDmut IVT, anti-PPARg (DBD mutation: PPARg1 K132A/R137A, NR concentration 270 nM)
Summary of the method: as §1

[5] = system: PPARg homodimer (NR concentration 180 nM)
Summary of the method: as §1

[6] = system: PXR:RXRa (NR concentration 270 nM, RXRa partner concentration 90 nM)
Summary of the method: as §1

[7] = system: PXR homodimer (NR concentration 270 nM)
Summary of the method: as §1

[8] = system: RARa:RXR (NR concentration 270 nM, RXRa partner concentration 90 nM)
Summary of the method: as §1

[9] = system: RARa homodimer (NR concentration 270 nM)
Summary of the method: as §1

[10] = system: RARb:RXRa (NR concentration 270 nM, RXRa partner concentration 90 nM)
Summary of the method: as §1

[11] = system: RARb homodimer (NR concentration 270 nM)
Summary of the method: as §1

[12] = system: RARg:RXRa (NR concentration 270 nM, RXRa partner concentration 90 nM)
Summary of the method: as §1

[13] = system: RARg homodimer (NR concentration 270 nM)
Summary of the method: as §1

[14] = system: RXRa DBDmut IVT, anti-RXR (DBD mutation: RXRa K156A/R161A, NR concentration 90 nM)
Summary of the method: as §1

[15] = system: RXRa homodimer (NR concentration 180 nM)
Summary of the method: as §1

[16] = system: THRa:RXRa (NR concentration 90 nM, RXRa partner concentration 90 nM)
Summary of the method: as §1

[17] = system: THRa homodimer (NR concentration 90 nM)
Summary of the method: as §1

[18] = system: VDR homodimer (NR concentration 270 nM)
Summary of the method: as §1

## CCTTACGGCTCACTGACAGGTTATAGCATTTGGA
[1]
  PBM binding z-score: 0.701
[2]
  PBM binding z-score: -0.612
[3]
  PBM binding z-score: 0.0543
[4]
  PBM binding z-score: -0.0527
[5]
  PBM binding z-score: 0.157
[6]
  PBM binding z-score: 0.158
[7]
  PBM binding z-score: 0.192
[8]
  PBM binding z-score: 0.669
[9]
  PBM binding z-score: 0.331
[10]
  PBM binding z-score: 0.0996
[11]
  PBM binding z-score: 0.213
[12]
  PBM binding z-score: 0.216
[13]
  PBM binding z-score: 0.301
[14]
  PBM binding z-score: 0.689
[15]
  PBM binding z-score: 0.388
[16]
  PBM binding z-score: 0.0321
[17]
  PBM binding z-score: 0.195
[18]
  PBM binding z-score: -0.0205

## CTACCAAGGTTAACAAGGTCGTTGATTACTATTC
[1]
  PBM binding z-score: 1.98
[2]
  PBM binding z-score: 1.78
[3]
  PBM binding z-score: 0.186
[4]
  PBM binding z-score: 0.431
[5]
  PBM binding z-score: 1.25
[6]
  PBM binding z-score: 4.32
[7]
  PBM binding z-score: 8.81
[8]
  PBM binding z-score: 3.19
[9]
  PBM binding z-score: 0.369
[10]
  PBM binding z-score: 2.81
[11]
  PBM binding z-score: 2.69
[12]
  PBM binding z-score: 2.82
[13]
  PBM binding z-score: 2.39
[14]
  PBM binding z-score: 2.35
[15]
  PBM binding z-score: 2.98
[16]
  PBM binding z-score: 3.39
[17]
  PBM binding z-score: 1.93
[18]
  PBM binding z-score: 3.98

## CGAACGAGGGCATGAGTTGATAGTAAATGCCGAT
[1]
  PBM binding z-score: 3.01
[2]
  PBM binding z-score: 1.98
[3]
  PBM binding z-score: -0.123
[4]
  PBM binding z-score: 0.201
[5]
  PBM binding z-score: -0.00807
[6]
  PBM binding z-score: 0.636
[7]
  PBM binding z-score: 0.316
[8]
  PBM binding z-score: 0.644
[9]
  PBM binding z-score: -0.245
[10]
  PBM binding z-score: 1.94
[11]
  PBM binding z-score: 0.956
[12]
  PBM binding z-score: 1.48
[13]
  PBM binding z-score: 1.7
[14]
  PBM binding z-score: 2.41
[15]
  PBM binding z-score: 1.09
[16]
  PBM binding z-score: 1.33
[17]
  PBM binding z-score: -0.0333
[18]
  PBM binding z-score: 1.98

## TCGAGTAGGATAGTCGGGGCATTCAGCCAACATA
[1]
  PBM binding z-score: 0.456
[2]
  PBM binding z-score: -0.749
[3]
  PBM binding z-score: -1.74
[4]
  PBM binding z-score: -1.22
[5]
  PBM binding z-score: -0.949
[6]
  PBM binding z-score: -0.303
[7]
  PBM binding z-score: -0.615
[8]
  PBM binding z-score: -0.363
[9]
  PBM binding z-score: -0.838
[10]
  PBM binding z-score: -0.448
[11]
  PBM binding z-score: -0.402
[12]
  PBM binding z-score: -0.475
[13]
  PBM binding z-score: -0.579
[14]
  PBM binding z-score: 0.18
[15]
  PBM binding z-score: -0.289
[16]
  PBM binding z-score: 0.0302
[17]
  PBM binding z-score: -0.471
[18]
  PBM binding z-score: -0.497

## GCTGCTAGGTCAACTGATGCTCAGCTAAAGCTCG
[1]
  PBM binding z-score: 4.93
[2]
  PBM binding z-score: 3.92
[3]
  PBM binding z-score: -0.517
[4]
  PBM binding z-score: -0.991
[5]
  PBM binding z-score: 1.02
[6]
  PBM binding z-score: 1.26
[7]
  PBM binding z-score: -0.735
[8]
  PBM binding z-score: 2.18
[9]
  PBM binding z-score: -0.0559
[10]
  PBM binding z-score: 4.27
[11]
  PBM binding z-score: 3.18
[12]
  PBM binding z-score: 4.37
[13]
  PBM binding z-score: 5.36
[14]
  PBM binding z-score: 1.64
[15]
  PBM binding z-score: 2.89
[16]
  PBM binding z-score: 2.89
[17]
  PBM binding z-score: 0.915
[18]
  PBM binding z-score: -0.0358

## TCTCGGAGGACACGAAGGTCCGAGCTTTCCAGAG
[1]
  PBM binding z-score: 1.24
[2]
  PBM binding z-score: -0.478
[3]
  PBM binding z-score: -0.785
[4]
  PBM binding z-score: -1.37
[5]
  PBM binding z-score: -0.731
[6]
  PBM binding z-score: -0.253
[7]
  PBM binding z-score: -0.438
[8]
  PBM binding z-score: -0.322
[9]
  PBM binding z-score: -1.26
[10]
  PBM binding z-score: 1.56
[11]
  PBM binding z-score: 0.577
[12]
  PBM binding z-score: 0.296
[13]
  PBM binding z-score: 1.3
[14]
  PBM binding z-score: 0.546
[15]
  PBM binding z-score: -0.235
[16]
  PBM binding z-score: 1.26
[17]
  PBM binding z-score: -0.0585
[18]
  PBM binding z-score: -0.315

## ATCTCTAGGTAAAGTTAAGTGAAAGATCGATAGA
[1]
  PBM binding z-score: 2.61
[2]
  PBM binding z-score: 1.99
[3]
  PBM binding z-score: 0.949
[4]
  PBM binding z-score: 2.08
[5]
  PBM binding z-score: 0.251
[6]
  PBM binding z-score: -0.00139
[7]
  PBM binding z-score: 0.451
[8]
  PBM binding z-score: 0.249
[9]
  PBM binding z-score: 0.961
[10]
  PBM binding z-score: 0.312
[11]
  PBM binding z-score: -0.142
[12]
  PBM binding z-score: 0.48
[13]
  PBM binding z-score: 0.546
[14]
  PBM binding z-score: 0.204
[15]
  PBM binding z-score: 0.171
[16]
  PBM binding z-score: 0.478
[17]
  PBM binding z-score: -0.14
[18]
  PBM binding z-score: 0.368
